Values without a mark were called inactive. The rule behind the calls is not given here.
What follows are compounds tested on HIV-1 nucleocapsid protein NCp7 (binding to TG oligonucleotide) (assay: HIV Nucleocapsid (AID 346;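 note: potency is for inhibitors that block NC binding and lower polarization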)). Conditions: HIV-1 NC / fluorescein-TGTGTGTG probe, fluorescence polarization.
Outline: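 10 nM TG4xF probe with 100 nM nucleocapsid protein in high-salt Hepes pH 7.5 (250mM NaCl) containing 1uM ZnCl2 and reducing agents. Compound inhibition of binding was read as fluorescein polarization after 1 hr at room temperature.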
Work on `O=C(c1ccco1)N1CCC2(CC1)CCN(c1ccccn1)CC2` yielded a Potency greater than 20 µM. With `COc1ccc(CNc2nc(-c3c(C)noc3C)nc3ccccc23)c(OC)c1` the Potency was greater than 20 µM. `N#Cc1ccc(CN2CC[C@@]3(CCCN(S(=O)(=O)c4ccccc4)C3)C2)cc1` gave a Potency greater than 20 µM. `O=C(Nc1cccc(F)c1)N1CC[C@@]2(CCCN(C(=O)c3csnn3)C2)C1` was tested, and the Potency was greater than 20 µM. Work on `O=C(Oc1ccccc1)N1CCC2(CC1)CN(c1ccncc1)C2` yielded a Potency greater than 20 µM. For `O=C(c1cccc(F)c1)N1CCC2(CC1)CCN(c1ccc(-c3ccccc3)cc1)CC2`, the Potency was greater than 20 µM. `c1cncc(CNc2cc(-c3ccoc3)ncn2)c1` was tested, and the Potency was greater than 20 µM. `COc1ccc(CNc2ncncc2-c2cccc(C#N)c2)c(OC)c1` was tested, and the Potency was greater than 20 µM. For `O=C(c1csnn1)N1CCC2(CC1)CN(c1ccccc1)C2`, the Potency was greater than 20 µM. For `COc1ccc2[nH]cc(CCNc3ccnc(-c4ccc5c(c4)OCO5)n3)c2c1`, the Potency was greater than 20 µM. With `CNc1cc(-c2c(C)noc2C)ncn1` the Potency was greater than 20 µM. `CN(Cc1ccco1)c1nc(-c2cccnc2)nc2ccccc12` gave a Potency greater than 20 µM. In the case of `Cn1cccc1C(=O)N1CCC[C@@]2(CCN(c3ncccn3)C2)C1`, the Potency is reported as greater than 20 µM. `COCC(=O)N1CCC2(CCN(Cc3nccs3)CC2)CC1` gave a Potency greater than 20 µM. Compound `COC(=O)N1CCC2(CC1)CN(c1ccc(-c3ccccc3)cc1)C2` has a Potency greater than 20 µM. Work on `CN1CCN(c2ncc3nc(-c4cn(C)c5ccccc45)c(=O)n(-c4ccccc4)c3n2)CC1` yielded a Potency greater than 4 µM. `COc1ncc2nc(-c3ccc(Cl)cc3)c(=O)n(CCc3ccccc3)c2n1` showed a Potency greater than 20 µM. `COc1ncc2ncc(=O)n(C)c2n1` was tested, and the Potency was greater than 20 µM. For `COc1ccc(CNc2cc(-c3cccc(NS(C)(=O)=O)c3)ncn2)c(OC)c1`, the Potency was greater than 20 µM. `CN(C)c1ncnc2ccc(-c3ccccc3C(F)(F)F)cc12` showed a Potency greater than 20 µM. Work on `O=C(Nc1ccccc1)N1CC2(CCN(C(=O)c3ccncc3)CC2)C1` yielded a Potency greater than 20 µM. `COCC(=O)N1CCC[C@@]2(CCN(Cc3ccc(C#N)cc3)C2)C1` gave a Potency greater than 20 µM. In the case of `O=c1c(-c2ccccc2)nc2cnc(N3CCNCC3)nc2n1C1CC1`, the Potency is reported as greater than 20 µM. Compound `COc1ccc(-n2c(=O)c(-c3cccs3)nc3cnc(OC)nc32)cc1` has a Potency greater than 20 µM. `COc1ccc(Oc2ncc3nc(-c4ccc(Cl)cc4)c(=O)n(C4CC4)c3n2)cc1` was tested, and the Potency was greater than 20 µM. `COc1ncc2nc(-c3ccc(Cl)cc3)c(=O)n(C)c2n1` was tested, and the Potency was greater than 20 µM. For `CS(=O)(=O)N1CCC2(CC1)CN(C(=O)Nc1cccc(F)c1)C2`, the Potency was greater than 20 µM. In the case of `CC(C)CN1CC2(CCN(S(=O)(=O)c3ccccc3)CC2)C1`, the Potency is reported as greater than 20 µM. For `CCNc1ncc2nc(-c3cn(C)c4ccccc34)c(=O)n(-c3ccccc3)c2n1`, the Potency was 16.4 µM. Work on `CN(C)Cc1ccccc1-c1nc(N(C)Cc2ccco2)c2ccccc2n1` yielded a Potency greater than 20 µM. Work on `COc1cccc(Cn2c(=O)c(-c3ccccc3)nc3cnc(OC)nc32)c1` yielded a Potency greater than 20 µM. Work on `Cc1nc2cnc(OCc3ccccc3)nc2n(Cc2ccc(F)cc2)c1=O` yielded a Potency greater than 20 µM. Compound `CN(C)Cc1ccccc1-c1ccc2ncnc(NCc3cccs3)c2c1` has a Potency greater than 20 µM. Compound `O=C(c1ccco1)N1CCC2(CCCN(c3ncccn3)C2)CC1` has a Potency greater than 20 µM. `COc1cccc(-c2nc(N3CCNCC3)c3ccccc3n2)c1` was tested, and the Potency was greater than 20 µM. Work on `CN(C)C(=O)c1ccc(-c2nc(Nc3ccccc3)c3ccccc3n2)cc1` yielded a Potency greater than 20 µM. In the case of `Cc1cccc(CNc2ncncc2-c2ccccc2Cl)c1`, the Potency is reported as greater than 20 µM. Work on `CCNc1ncc2nc(-c3ccc(F)cc3)c(=O)n(Cc3ccc(F)cc3)c2n1` yielded a Potency greater than 20 µM. `COc1ccccc1CNc1cc(-c2ccccc2OC)ncn1` showed a Potency greater than 20 µM. Work on `COc1ccc(-n2c(=O)c(-c3cccs3)nc3cnc(N(C)C)nc32)cc1` yielded a Potency greater than 4 µM.

— PubChem BioAssay (NCATS)
Potency is the fitted concentration of half-maximal effect.
